9 compounds from the supplement of paper PMC10646978 can be followed below.

± gives the standard deviation.

Holding throughout (details): modulator concentration 10 µM
Experiment [1] has as its system RAW-Dual (murine macrophage reporter line). As to the kind of experiment: NF-kB reporter (SEAP) activity fold change vs agonist alone; higher = enhanced NF-kB activity. In a few lines: (§1)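 RAW-Dual murine macrophage reporter cells were plated at 50 000 per well in 384-well plates, pin-transferred compound to 10 μM final, and pre-incubated for 1 hour at 37 °C before a PRR agonist was added and the cells incubated overnight. NF-κB activity was read from supernatant SEAP with QUANTI-Blue at 620 nm absorbance, and IRF activity from Lucia luciferase with QUANTI-Luc by luminescence. Each signal was expressed as fold change by dividing by the mean agonist-only control on the same plate. Two replicate plates were averaged, with errors obtained by propagation.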

Experiment [2] shares this test system. The experiment can be described thus: IRF reporter (Lucia luciferase) activity fold change vs agonist alone; higher = enhanced IRF activity. In a few lines:
as §1

For experiment [3] the test system is unchanged. The experiment can be described thus: viability score (confluency relative to resting cells, overnight) (fraction); higher = more viable, active = viable (0.7 or more). In a few lines:
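Two confluency masks, generated with IncuCyte software over all imaged wells, were applied to IncuCyte images of RAW-Dual macrophages. The cells, in 384-well plates, had been exposed overnight to 10 μM final compound. The viability score is confluency as a fraction of resting cells, and a compound met the cutoff only with both masks above 70% of resting cells.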

Setting [4] is: agonist: CpG ODN 1826 0.5 ug/mL.

Take `O=C(NCCCn1ccc2cccnc21)c1ccccc1C(F)(F)F`: the NF-kB reporter is 0.946 ± 0.091 in experiment [1] (setting [4]), 1.1 ± 0.092 in experiment [1] (agonist: LPS 0.1 ug/mL) and 1.03 ± 0.18 in experiment [1] (agonist: MPLA […]). Further, the values for the IRF reporter in experiment [2] (agonist: 3'3'-cGAMP 10 ug/mL), in experiment [2] (agonist: LPS 0.1 ug/mL) and in experiment [2] (agonist: MPLA […]) were 1.06 ± 0.056, 1.16 ± 0.1 and 1.45 ± 0.15, respectively. For the same compound, the viability score in experiment [3] was 0.978 (active).

Consider `CCOC(=O)C1=C(C)NC(C)=C(C(=O)OC)C1c1ccccc1` (stereo not drawn), for which the NF-kB reporter in experiment [1] (setting [4]) came to 0.884 ± 0.1; in experiment [1] (agonist: LPS 0.1 ug/mL) it was 0.831 ± 0.057; in experiment [1] (agonist: MPLA […]), 1.63 ± 0.059. Moreover, the IRF reporter in experiment [2] (agonist: 3'3'-cGAMP 10 ug/mL) worked out at 0.609 ± 0.085; in experiment [2] (agonist: LPS 0.1 ug/mL) it was 0.896 ± 0.037; in experiment [2] (agonist: MPLA […]) it was 0.79 ± 0.06. Also, the viability score in experiment [3] is 0.946 (active).

Turning to `O=C(C1=C(O)C(=O)N(c2nccs2)C1c1ccccc1)c1cc2ccccc2o1` (stereo not drawn), the NF-kB reporter amounted to 0.928 ± 0.054 in experiment [1] (setting [4]), 1.57 ± 0.12 in experiment [1] (agonist: LPS 0.1 ug/mL) and 0.97 ± 0.062 in experiment [1] (agonist: MPLA […]). For the same compound, the IRF reporter in experiment [2] (agonist: 3'3'-cGAMP 10 ug/mL) amounted to 0.664 ± 0.026; in experiment [2] (agonist: LPS 0.1 ug/mL), 0.967 ± 0.19; in experiment [2] (agonist: MPLA […]) it was 0.885 ± 0.082. Moreover, in experiment [3], the viability score is 0.997 (active).

Consider `CCC(=O)N1c2ccccc2NC2=C(C(=O)CC(c3ccccc3Cl)C2)C1c1ccc(C)cc1` (stereo not drawn), for which the NF-kB reporter in experiment [1] (setting [4]) turned out to be 1.02 ± 0.17; in experiment [1] (agonist: LPS 0.1 ug/mL) it was 0.983 ± 0.079; in experiment [1] (agonist: MPLA […]) it was 0.961 ± 0.15. In addition, the values for the IRF reporter in experiment [2] (agonist: 3'3'-cGAMP 10 ug/mL), in experiment [2] (agonist: LPS 0.1 ug/mL) and in experiment [2] (agonist: MPLA […]) were 0.837 ± 0.022, 1.2 ± 0.17 and 1.23 ± 0.36, respectively. Further, the viability score in experiment [3] was 1.01 (active).

With `O=c1c(CN2CCC(O)(c3ccc(Br)cc3)CC2)coc2ccccc12`, the NF-kB reporter in experiment [1] (setting [4]) stood at 0.712 ± 0.056; in experiment [1] (agonist: LPS 0.1 ug/mL), 0.953 ± 0.059; in experiment [1] (agonist: MPLA […]), 1.07 ± 0.066. The IRF reporter in experiment [2] (agonist: 3'3'-cGAMP 10 ug/mL) turned out to be 0.676 ± 0.032; in experiment [2] (agonist: LPS 0.1 ug/mL) it was 1.07 ± 0.14; in experiment [2] (agonist: MPLA […]), 0.85 ± 0.12. Moreover, the viability score in experiment [3] was 1.01 (active).

`CCN(CC)CCOC(=O)C(c1ccccc1)c1ccccc1.Cl`: the NF-kB reporter in experiment [1] (setting [4]) is 0.913 ± 0.08; in experiment [1] (agonist: LPS 0.1 ug/mL), 0.887 ± 0.067; in experiment [1] (agonist: MPLA […]) it was 0.965 ± 0.084. In addition, the IRF reporter in experiment [2] (agonist: 3'3'-cGAMP 10 ug/mL) was determined as 1.58 ± 0.074; in experiment [2] (agonist: LPS 0.1 ug/mL), 1.29 ± 0.12; in experiment [2] (agonist: MPLA […]), 1.49 ± 0.12. For the same compound, the viability score in experiment [3] is 0.941 (active).

Take `CN(C)C1C(O)=C(C(N)=O)C(=O)C2(O)C(O)=C3C(=O)c4c(O)cccc4C(C)(O)C3CC12.Cl` (stereo not drawn): the results for the NF-kB reporter in experiment [1] (setting [4]), in experiment [1] (agonist: LPS 0.1 ug/mL) and in experiment [1] (agonist: MPLA […]) were 1.11 ± 0.097, 1 ± 0.053 and 1.01 ± 0.021, respectively. For the same compound, the IRF reporter in experiment [2] (agonist: 3'3'-cGAMP 10 ug/mL) was 0.844 ± 0.056; in experiment [2] (agonist: LPS 0.1 ug/mL), 0.937 ± 0.1; in experiment [2] (agonist: MPLA […]) it was 0.921 ± 0.072. Also, in experiment [3], the viability score is 1 (active).

In the case of `COc1cccc2c1C(=O)c1c(O)c3c(c(O)c1C2=O)C[C@@](O)(C(=O)CO)C[C@@H]3O[C@H]1C[C@H](N)[C@H](O)[C@H](C)O1` [Prestw-438], the figures for the NF-kB reporter in experiment [1] (setting [4]), in experiment [1] (agonist: LPS 0.1 ug/mL) and in experiment [1] (agonist: MPLA […]) were 0.123 ± 0.007, 0.0747 ± 0.019 and 0.112 ± 0.0071, respectively. Besides, the IRF reporter worked out at 0.03 ± 0.0031 in experiment [2] (agonist: 3'3'-cGAMP 10 ug/mL), 0.0425 ± 0.0034 in experiment [2] (agonist: LPS 0.1 ug/mL) and 0.0335 ± 0.0064 in experiment [2] (agonist: MPLA […]). Besides, the viability score in experiment [3] is 0.114 (inactive).

Regarding `Cc1nc(Nc2ncc(C(=O)Nc3c(C)cccc3Cl)s2)cc(N2CCN(CCO)CC2)n1.Cl`, the NF-kB reporter in experiment [1] (setting [4]) came to 0.802 ± 0.035; in experiment [1] (agonist: LPS 0.1 ug/mL), 1.01 ± 0.12; in experiment [1] (agonist: MPLA […]), 1.06 ± 0.067. Also, the IRF reporter in experiment [2] (agonist: 3'3'-cGAMP 10 ug/mL) came out at 0.976 ± 0.048; in experiment [2] (agonist: LPS 0.1 ug/mL), 1.22 ± 0.28; in experiment [2] (agonist: MPLA […]), 1.34 ± 0.45. Moreover, the viability score in experiment [3] is 1 (active).
